From PubChem
Sampled rows, rich in hits. Any-hit rate of the full collection: about 1.7%.
PTPN22 inh 2: inhibitors of human LYP (PTPN22) phosphatase. inhibition, % at 2 µM. recombinant LYP catalytic domain, DiFMUP fluorescence. Q9Y2R2. 96,000 tested, 0.21% active;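 active = inhibition at 2 µM at or above a set limit, the screen mean plus 3 SD, cut at about 24% in these data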
Measles CPE: protection of cells from measles virus. Measles virus-infected cells, CPE protection, absorbance. protection (pct of control), % at 4 µM. 140,000 tested, 1.5% active; in the data active = protection mostly above about 24%, no sharp cut-off; inactive = mostly below about 26%
LYP act: activators of human LYP (PTPN22) phosphatase; Q9Y2R2; recombinant LYP, DiFMUP fluorescence; 0 = plate median, 100 = signal doubled; activation, % at 2 µM; 96,000 tested, 0.11% active;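 active = activation at 2 µM above a set limit, the mean plus 5 SD, cut at about 37% in these data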
Numbers stand for hits; – = inactive; · = no result shown.

SMILES	PTPN22 inh 2	Measles CPE	LYP act
CCOC(=O)C1Cc2ccccc2CN1 (stereo not given)	–	–	–
COc1cccc(-c2nc(CS(=O)CC(=O)NCCCOC(C)C)c(C)o2)c1 (stereo not given)	–	–	–
COC(=O)C1=C(O)CSC1=Nc1ccc(C)cc1	·	26	·
COc1ccccc1NC(=O)COc1cc(C)nc(C(C)C)n1	–	–	–
O=C(Nc1cccnc1)c1ccccc1O	–	–	–
c1ccc(-c2nnc(CN3CCC4(CC3)OCCO4)o2)cc1	–	–	–
O=C(CN1CCN(C(=O)c2ccco2)CC1)Nc1ccc2c(c1)OCCO2	–	–	–
O=C(Nc1ccc(Br)cc1)c1ccc(Br)c(S(=O)(=O)Nc2cccnc2)c1	·	45.5	·
CC(C)CCNc1nc2c(c(=O)n(Cc3cccc(F)c3)c(=O)n2C)n1C	–	–	–
CC(C)(C)Nc1nc2nonc2nc1NC(C)(C)C	–	–	–
COC(=O)N/N=C/c1c(C)c(C(=O)c2ccc(F)cc2)n2ccccc12	·	–	·
Cc1ccccc1OCC(=O)N/N=C/c1ccco1	–	45	–
Cc1ccc(-c2nnc(-c3ccccc3)o2)cc1	–	–	–
CCc1c(O)cc(=O)n(-c2ccccc2)c1-c1ccccc1	·	26	·
CN1C(=O)OC(C)(CCc2ccccc2)C1(C)O (stereo not given)	–	–	–
CCCCOCC1CN(c2ccccc2)C(=O)CS1 (stereo not given)	–	–	–
O=C(Nc1ccccc1)c1ccccc1CC[N+](=O)[O-]	–	–	–
COc1cccc(C(=O)CSc2nnc(CNc3nc(-c4ccccc4)cs3)n2C)c1	–	52.5	–
O=C(Nc1cccnc1)c1ccc(Cl)c(S(=O)(=O)N2CCCCCC2)c1	–	–	–
CCOC(=O)c1cc2sccc2n1CC(=O)N1CCc2ccccc21	–	–	–
COc1cccc(-c2nc(CS(=O)(=O)CC(=O)NCCCOC(C)C)c(C)o2)c1	–	40.8	–
COC(=O)C1=C(O)CSC1=Nc1ccccc1	–	–	–
O=C(c1cc2ccccc2o1)N1CCN(c2ccccc2Cl)CC1	–	–	–
CC(C)(C)Nc1nc(C(N)=O)nc(N2CCOCC2)n1	–	–	–
COc1ccccc1OCC(=O)Nc1ccccc1C(=O)NCc1ccco1	–	–	–
SMILES	PTPN22 inh 2	Measles CPE	LYP act
CCOC(=O)Cc1nn2c(=O)cc(C)nc2s1	–	46	–
Cc1nc2ccc(S(=O)(=O)NCC(=O)NCc3ccc4c(c3)OCO4)cc2s1	27	–	–
CCCNC(=O)CSC1=N/C(=C/c2ccc(F)cc2)C(=O)N1CC	·	–	·
C=CCn1c(-c2ccc([N+](=O)[O-])cc2)n[nH]c1=S	·	37.7	·
CCOc1ccc(-c2noc(=O)[nH]2)cc1	–	38.3	–
Cc1cc(C)n(-c2ccc(C(=O)OCC(=O)Nc3ccccc3[N+](=O)[O-])cc2)n1	·	–	·
CCCC(=O)NCc1nc2ccccc2n1C	–	–	–
O=C(CSc1nc2cc(Cl)ccc2s1)N1CCN(C(=O)c2ccco2)CC1	–	61.3	–
O=C(CCc1nc2ccccc2s1)OCC(=O)N1CCN(C(=O)c2ccco2)CC1	–	–	–
COc1ccccc1/C=C/C=N/n1c(-c2ccc(C)cc2)n[nH]c1=S	·	–	·
O=C(Nc1ncn[nH]1)c1ccc(Cl)c(S(=O)(=O)N2CCCCCC2)c1	–	–	–
CCCCc1c(O)nc(SCC(=O)N2CCOCC2)[nH]c1=O	–	–	–
CCC(C)NC(=O)c1cc(CC(C)C)on1 (stereo not given)	–	54	–
Cc1ccc(-n2c(C)cc(C3N=C(N)Nc4nc5ccccc5n43)c2C)c(C)c1 (stereo not given)	–	–	–
COC(=O)C1=C(C)N(c2cccc(OC)c2)C(=O)/C1=C\c1ccco1	·	–	·
Cc1cc(C(=O)NP(=O)(N2CCOCC2)N2CCOCC2)c(C)n1-c1ccc(Br)cc1	·	45.9	·
Cc1ccc(-n2c(N)c(C(=O)NCc3ccco3)sc2=S)cc1	–	–	–
O=C(NCCCn1ccnc1)Nc1cccc2ccccc12	–	26	–
Cc1cccc(C)c1OCCn1nc(C(=O)O)c2ccccc2c1=O	–	–	–
N#CC1=C(N)OC2=C(C(=O)CC(c3ccccc3)C2)C1c1ccoc1 (stereo not given)	·	30	·
C=CCn1c(SCC(=O)NCC)nnc1-c1cc2c(s1)CCC(CC)C2 (stereo not given)	·	–	·
Cc1ccc(C)c(C(=O)c2c(C)nc3sccn23)c1	–	–	–
CCOC(=O)N1CCC(NC(=O)C2CCN(c3nc(-c4ccc(OC)cc4)no3)CC2)CC1	–	44.2	–
CCCn1c(=S)[nH]c2cc(OC)c(OC)cc2c1=O	–	–	–
CC1(C)CC(=O)C(C(=S)Nc2ccc(F)cc2)=C(NCCN2CCOCC2)C1	·	–	·
CCN(CC)S(=O)(=O)c1ccc2oc(C(=O)NC3CCCc4ccccc43)c(C)c2c1 (stereo not given)	–	–	–
